PubChem BioAssay (Tox21)
Records with an inconclusive call do not appear. Activity calls are given as the source filed them. Unless noted, calls come from the whole dose curve; as a rule, active = well fitted curve in the direction sought with a large enough effect in the repeat runs; inconclusive = weak or mixed curves; inactive = flat fitted curve, though single readings scatter.

Columns and labels:
[1] = qHTS assay to test for compound auto fluorescence at 535 nm (green) in HEK293 cells (AID 720680)
[2] = qHTS assay to test for compound auto fluorescence at 460 nm (blue) in HEK293 cell free culture (AID 720681)
Outline: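 Compounds were added to cell-free DMEM with 10% FBS and fluorescence read directly. The blue channel used 405 nm excitation and 460 nm emission, with triamterene as the reference fluorophore.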

[3] = qHTS assay to test for compound auto fluorescence at 535 nm (green) in HEK293 cell free culture (AID 720682)
Outline: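 Fluorescein serves as the green reference fluorophore; each compound's intrinsic emission at 535 nm (excitation 485 nm) is reported as an equivalent amount of that dye, measured in serum-containing DMEM without cells.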

[4] = qHTS assay to test for compound auto fluorescence at 590 nm (red) in HEK293 cell free culture (AID 720683)
Outline: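 Cell-free wells of DMEM with 10% FBS received compound, and intrinsic fluorescence was read at excitation/emission 540/590 nm. Values expressed as equivalence to Rose Bengal sodium.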

[5] = qHTS assay to test for compound auto fluorescence at 590 nm (red) in HepG2 cell free culture (AID 720684)
Outline: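 Compounds are added to culture medium (MEM, 10% FBS) lacking cells, then fluorescence is read at excitation 540 nm, emission 590 nm, with Rose Bengal sodium as the equivalency standard.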

[6] = qHTS assay to test for compound auto fluorescence at 460 nm (blue) in HepG2 cell free culture (AID 720685)
Outline: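 Compound (23 nL) or DMSO pinned into cell-free MEM with 10% FBS; blue fluorescence read at 405/460 nm excitation/emission, expressed as auto-fluorescence equivalency to triamterene.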

[7] = qHTS assay to test for compound auto fluorescence at 535 nm (green) in HepG2 cell free culture (AID 720686)
[8] = qHTS assay to test for compound auto fluorescence at 460 nm (blue) in HepG2 cells (AID 720687)
Outline: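 HepG2 cells in MEM with 10% FBS, attached overnight at 37 C, were exposed to compound or DMSO for 1 hr at 37 C, 5% CO2. Blue fluorescence was read at 405/460 nm, with triamterene as reference fluorophore.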

[9] = molecular target: Glucocorticoid receptor (Homo sapiens) (UniProt P04150); assay: qHTS assay to identify small molecule agonists of the glucocorticoid receptor (GR) signaling pathway (AID 720691; active = well fitted activation curve with a large enough effect in the signal ratio in the repeat runs, not every such curve was filed as active; the % refers to the signal ratio)
Sequence of Glucocorticoid receptor (Homo sapiens) (P04150 whole entry, looked up): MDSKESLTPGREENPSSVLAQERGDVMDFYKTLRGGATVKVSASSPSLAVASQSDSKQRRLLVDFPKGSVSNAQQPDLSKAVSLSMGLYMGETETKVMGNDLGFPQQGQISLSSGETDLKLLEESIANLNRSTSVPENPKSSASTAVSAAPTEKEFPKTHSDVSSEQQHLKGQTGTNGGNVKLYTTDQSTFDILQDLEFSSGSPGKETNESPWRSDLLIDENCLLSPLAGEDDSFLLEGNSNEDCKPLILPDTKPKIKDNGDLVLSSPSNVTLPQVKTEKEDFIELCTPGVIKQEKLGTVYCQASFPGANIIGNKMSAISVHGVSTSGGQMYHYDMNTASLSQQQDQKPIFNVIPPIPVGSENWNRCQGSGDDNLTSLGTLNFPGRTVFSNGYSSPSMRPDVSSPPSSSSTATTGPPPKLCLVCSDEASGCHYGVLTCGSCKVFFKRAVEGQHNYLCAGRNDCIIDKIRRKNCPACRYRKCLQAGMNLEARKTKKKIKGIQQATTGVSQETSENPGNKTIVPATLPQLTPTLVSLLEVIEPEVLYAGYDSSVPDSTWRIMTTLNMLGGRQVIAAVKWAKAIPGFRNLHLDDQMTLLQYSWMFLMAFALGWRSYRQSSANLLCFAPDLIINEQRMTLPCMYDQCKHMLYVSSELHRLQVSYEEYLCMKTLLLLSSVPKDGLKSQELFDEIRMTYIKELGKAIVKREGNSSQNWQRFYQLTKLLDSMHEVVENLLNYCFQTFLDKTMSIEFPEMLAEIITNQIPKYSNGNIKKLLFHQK
Outline: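 qHTS in GR-bla HeLa cells: 4 h settling at 37 C/5% CO2, 18 h compound incubation at 37 C, 2 h LiveBLAzer B/G FRET substrate at room temperature, fluorescence intensity measured.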

[10] = molecular target: Glucocorticoid receptor (Homo sapiens) (UniProt P04150); assay: qHTS assay to identify small molecule antagonists of the glucocorticoid receptor (GR) signaling pathway (AID 720692; active = well fitted inhibition curve with a large enough effect in the signal ratio in the repeat runs, not every such curve was filed as active; the % refers to the signal ratio)
Outline: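 Inhibition of glucocorticoid signalling is measured in HeLa cells with a GRE-controlled beta-lactamase reporter; cells are co-treated with compound and 5 nM dexamethasone (final) for 18 h before FRET substrate readout.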

Measured: Potency

CN1C[C@H](CNC(=O)OCc2ccccc2)C[C@@H]2c3cccc4c3c(cn4C)C[C@H]21
not listed: [10]
inactive: all other assays above

COC(=O)C(C)N(C(=O)Cc1ccccc1)c1c(C)cccc1C (centres undefined)
not listed: [10]
inactive: all other assays above

N#C/C(N)=C(/N)C#N
not listed: [10]
inactive: all other assays above

C=CC(C)=O
not listed: [10]
inactive: all other assays above

C=CCOC(C)=O
not listed: [10]
inactive: all other assays above

CC(C)(C)c1cc([N+](=O)[O-])cc([N+](=O)[O-])c1O
not listed: [10]
inactive: all other assays above

CCCCC(O)(Cn1cncn1)c1ccc(Cl)cc1Cl (centres undefined)
not listed: [10]
inactive: all other assays above

O=C(N[C@H](c1ccccc1)[C@@H]1CN2CCC1CC2)c1c(Cl)ccc(C(F)(F)F)c1Cl
inactive: all assays above

NNC(=O)c1cccnc1
not listed: [10]
inactive: all other assays above

Oc1ccc(Cl)c(Cl)c1Cl
inactive: all assays above

O=S1OC[C@@H]2[C@H](CO1)[C@]1(Cl)C(Cl)=C(Cl)[C@@]2(Cl)C1(Cl)Cl (some centres undefined)
not listed: [10]
inactive: all other assays above

O=C(CCl)c1ccc(Cl)cc1Cl
not listed: [10]
inactive: all other assays above

C[N+](C)(C)CCCl
not listed: [10]
inactive: all other assays above

O=C(NC(=O)c1c(F)cccc1F)Nc1cc(Cl)c(Oc2ncc(C(F)(F)F)cc2Cl)c(Cl)c1
not listed: [10]
inactive: all other assays above

C=CC(=O)OCC(C)C
not listed: [10]
inactive: all other assays above

CCCCc1c(C)nc(NCC)nc1OS(=O)(=O)N(C)C
not listed: [10]
inactive: all other assays above

C=CC(=O)NCNC(=O)C=C
not listed: [10]
inactive: all other assays above

Clc1cc(Cl)c(Cl)c(Cl)c1
not listed: [10]
inactive: all other assays above

c1ccc(CN2CCNCC2)cc1
inactive: all assays above

OCCCBr
inactive: all assays above

CC/C(=N\OC/C=C/Cl)C1=C(O)CC(C2CCOCC2)CC1=O (centres undefined)
inactive: all assays above

COc1cc(CC(C)N)cc2c1OCO2 (centres undefined)
inactive: all assays above

Cn1sc(Cl)cc1=O
inactive: all assays above

O=[N+]([O-])c1ccccc1CCl
inactive: all assays above

C[C@@H]1CC[C@H]2[C@@H](C)C(=O)O[C@@H]3O[C@@]4(C)CC[C@@H]1[C@]32OO4
inactive: all assays above
